# Shown are actives, neighbours in structure and some others; about 4.1% of the full set was active somewhere.
# DAX1 inh-1 – inhibits human nuclear receptor DAX1. P51843. HEK293 Gal4-DAX1 luciferase reporter, luminescence. inhibition, % at 6.75 µM. hit rate 0.99% among 340,000. AID 504766;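 active = inhibition above the mean over all tested compounds plus 3 SD, cut at about 4.2% in these data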;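 also: 0% = DAX1-transfected cells with DMSO and 100% = empty-vector control cells with DMSO; inhibition shows as a rise in luminescence from relieved DAX1 repression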
# DAX1 inh-2 – inhibitors of DAX1 repression of SF-1 activated StAR promoter; HEK293T StAR-luciferase reporter, SF-1/DAX-1 repression relief; inhibition, % at 6.8 µM; hit rate 1.1% among 370,000;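 active = inhibition above the mean over all tested compounds plus 3 SD, cut at about 3.6% in these data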;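 also: 0% = DAX-1 cells with DMSO and 100% = cells lacking DAX-1 with DMSO; higher inhibition means more luminescence from relief of DAX-1 repression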
# ssDAF-12 act – activates DAF-12 receptor from parasite S. stercoralis | HEK293 ssDAF-12/GRIP1 lit1-tk-luc reporter, luminescence; % of 3 µM dafachronic acid response | activation, % at 6.8 µM | hit rate 1% among 370,000 | AID 652126;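 active = activation above the mean over all tested compounds plus 3 SD, cut at about 0.9% in these data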;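 also: 0% = DMSO-only wells and 100% = 3 µM delta7-dafachronic acid wells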
# hcDAF-12 act – H. contortus DAF-12 activation, primary screen | activation, % at 6.8 µM | AID 652067 | HEK293 hcDAF-12 lit1-tk-luc reporter, luminescence; 0% DMSO, 100% Δ7-dafachronic acid | hit rate 1.4% among 370,000;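 active = activation above the mean of all tested compounds plus 3 SD, cut at about 5.5% in these data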;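 also: 100% = response to 3 µM Δ7-dafachronic acid high control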
# hgDAF-12 ag – agonists of H. glycines DAF-12 nuclear receptor; HEK293 GAL4-hgDAF12 UAS-luciferase reporter, agonist luminescence; normalized to butyrate control; activation, % at 6.8 µM; hit rate 1.8% among 370,000;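 active = activation above a cutoff set at the mean of all screened compounds plus 3 SD, cut at about 10% in these data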;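 also: 0% = DMSO wells and 100% = sodium butyrate wells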
# LXR ag – LXR-beta agonism as hcDAF-12 counter-screen. shares compounds with hcDAF-12 act. HEK293 Gal4-LXR tk-luc reporter, luminescence, 24 h; normalized: DMSO 0%, positive control 100%. activation, % at 6.8 µM. 3,400 tested, under 10 active. AID 743027;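 active = mean percent activation of the reporter above a cutoff set as the average over tested compounds plus their standard deviation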
# Target sequence (P55055 whole entry, looked up, the tested form may be a part): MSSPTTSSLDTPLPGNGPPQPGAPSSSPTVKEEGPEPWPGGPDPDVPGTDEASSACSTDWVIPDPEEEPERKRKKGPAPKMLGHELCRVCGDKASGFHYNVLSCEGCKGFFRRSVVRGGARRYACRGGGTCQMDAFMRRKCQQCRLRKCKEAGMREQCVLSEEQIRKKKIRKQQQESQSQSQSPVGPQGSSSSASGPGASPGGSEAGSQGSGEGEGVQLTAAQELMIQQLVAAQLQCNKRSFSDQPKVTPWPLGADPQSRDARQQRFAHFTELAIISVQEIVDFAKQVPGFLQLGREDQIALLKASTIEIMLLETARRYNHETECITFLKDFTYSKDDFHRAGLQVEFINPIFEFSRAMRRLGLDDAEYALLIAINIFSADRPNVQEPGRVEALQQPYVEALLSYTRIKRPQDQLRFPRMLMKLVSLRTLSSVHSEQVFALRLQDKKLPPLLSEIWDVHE
# hcDAF12 conf – confirmation of H. contortus DAF-12 agonists; shares compounds with hcDAF-12 act; HEK293 hcDAF-12 lit1-tk-luc reporter, luminescence; % of Δ7-dafachronic acid response; activation, % at 6.8 µM; hit rate 61% among 3,400; AID 743032;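 active = mean activation across triplicate tests above the threshold derived from the earlier primary screen, cut at about 5.5% in these data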;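 also: 0% = DMSO only wells and 100% = 3 µM Δ7-dafachronic acid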
# hgDAF12 conf – hgDAF-12 agonism, confirmation assay; shares compounds with hgDAF-12 ag; HEK293 GAL4-hgDAF12 luciferase reporter, agonist mode; percent of butyrate response; activation, % at 6.8 µM; hit rate 80% among 3,300; AID 743050;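 active = mean activation over triplicate wells above the hit cutoff derived from the earlier primary screen, cut at about 11% in these data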;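 also: 0% = DMSO low control and 100% = 2 mM sodium butyrate high control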
# LXR ag 2 – LXR-beta agonism as DAF-12 counter-screen. 3,300 tested, under 10 active. HEK293 Gal4-LXR luciferase reporter, 24 h. shares compounds with hgDAF-12 ag. AID 743051. activation, % at 6.8 µM;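 active = mean activation of the triplicate above a set limit carried over from the primary screen, none filed active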
# Numbers without * were called inactive; x = not tested or not shown.
SMILES,DAX1 inh-1,DAX1 inh-2,ssDAF-12 act,hcDAF-12 act,hgDAF-12 ag,LXR ag,hcDAF12 conf,hgDAF12 conf,LXR ag 2
O=C(NCC(c1ccco1)N1CCN(c2ccccc2)CC1)c1cccs1 (configuration not stated),-1,-1,-1,1,0,x,x,x,x
O=C(NCCCc1ccccc1)[C@H](Cc1c[nH]c2ccccc12)NC1(C(=O)NCCc2c[nH]c3ccccc23)CCC1,x,x,-1,3,1,x,x,x,x
O=C(Nc1ccc2cn[nH]c2c1)c1ccccc1F,2,3.9*,1,7.8*,14*,1,5,16*,1
Cn1cccc1C(=O)NNC(=O)c1ccccc1Br,2,3,0,1,6,x,x,x,x
Cc1ccc2nc(-c3ccc(O)cc3)oc2c1,0,3,2.2*,9.0*,19*,2,7.2*,21*,1
O=C(Nc1nc2ccc(Cl)cc2s1)c1ccco1,1,4,0,7.4*,16*,1,6.6*,17*,1
CC1(C(=O)NS(=O)(=O)Cc2cccc(Cl)c2)CCN1C(=O)c1cccc(F)c1 (configuration not stated),x,0,-1,1,1,x,x,x,x
c1ccc(N2CCN(c3cnc4ccccc4n3)CC2)cc1,1,3,0,7.0*,15*,1,3,20*,1
CSc1ccccc1OCc1cc(C(=O)N2CCN(c3ccccc3)CC2C)no1 (configuration not stated),0,0,0,4,3,x,x,x,x
COc1ccccc1C(=O)Nc1ccc(Br)cc1C,2,0,1,7.0*,11*,0,9.6*,x,x
CN(/N=C/c1ccncc1)c1cnc2ccccc2n1,1,4.4*,1.5*,6.6*,19*,1,10*,12*,1
CCN(CC)c1cc(-c2ccccc2)ncn1,0,0,-1,-1,-1,x,x,x,x
COc1ccc2cc(C(N)=O)c(=Nc3ccccc3)oc2c1,2,4.3*,0,14*,14*,1,2,13*,1
O=C(NCCN1CCN(C(=O)c2ccc([N+](=O)[O-])cc2)CC1)C(=O)NCc1ccccc1,0,0,-1,1,0,x,x,x,x
COCc1nnc(NC(=O)c2ccc(OC)cc2OC)s1,0,2,0,6.8*,15*,1,4,12*,1
CC1=C(C(=O)N2CCCCCC2)CC(CC(=O)NC2CCCCC2)C(=O)N1CCC1=CCCCC1 (configuration not stated),x,0,-1,1,3,x,x,x,x
NC(=O)c1ccccc1NCC(=O)c1ccc(Cl)cc1,2,0,-1,2,1,x,x,x,x
COC(=O)C1CN(C2CCCC2)CCS(=O)(=O)N1Cc1ccccc1 (configuration not stated),x,-1,-1,-1,-2,x,x,x,x
CN(C)CCN(C(=O)C1CCN(S(=O)(=O)c2cccs2)CC1)c1nc2ccccc2s1,0,1,-1,0,-1,x,x,x,x
Cc1ccc(S(=O)(=O)N(C)c2ccc3c(c2)C(=O)c2ccccc2-3)cc1,x,-1,0,5,3,x,x,x,x
Cc1ccc(N2C(=O)c3ccccc3NC2(C(=O)O)c2ccccc2)cc1Cl (configuration not stated),4.8*,2,0,9.9*,19*,0,3,12*,0
Cc1cc(C)c2c(N)c(-c3nc4ccccc4[nH]3)sc2n1,5.0*,3,2.6*,16*,13*,0,10*,14*,0
CC(C)(C)NC(=O)C(c1cccnc1)N(C(=O)c1ccc(Cl)nc1)C1CCCC1 (configuration not stated),0,0,-1,-1,0,x,x,x,x
Cc1ccc(-c2csc(Nc3ccccn3)n2)cc1,-3,2,2.2*,8.2*,16*,2,9.9*,19*,1
COC(=O)[C@]12C[C@H](CC(=O)NCCCCc3ccccc3)C(=O)N(Cc3ccc(Cl)cc3Cl)C1=C[C@H](C(C)C)O[C@@H]2C1CC1,x,0,0,-1,0,x,x,x,x
SMILES,DAX1 inh-1,DAX1 inh-2,ssDAF-12 act,hcDAF-12 act,hgDAF-12 ag,LXR ag,hcDAF12 conf,hgDAF12 conf,LXR ag 2
O=C(Nc1ccc2c(c1)OCO2)c1noc2c1CCCC2,2,2,1,8.1*,15*,2,8.5*,16*,1
CCc1sc(C(=O)Nc2nc(C)cs2)cc1C,0,3,0,9.2*,15*,2,6.1*,17*,1
N#Cc1ccc(C(=O)Nc2ccc3ccccc3c2)cc1,-1,1,1,7.9*,20*,1,5,22*,1
Cc1ccc(-c2nc3ccccc3nc2NN)cc1,5.1*,3,2.2*,12*,18*,2,11*,20*,1
O=C(c1ccccc1)n1c(=S)nc2ccccn21,3,3,1.1*,15*,16*,2,14*,17*,1
Cc1ccc2nc(C(C)(C)C)c(Cc3ccsc3)n2c1,x,-1,0,1,-1,x,x,x,x
Cc1ccc(NC(=O)c2ccc3c(c2)OCO3)cc1Cl,4.7*,3,1.7*,8.0*,17*,1,5,18*,1
CC(C)NC(=O)c1cc(-c2ccc3c(c2)OCO3)on1,2,3,0,6.6*,14*,1,5,14*,1
Brc1ccccc1-c1nnc(SCc2nc3ccccc3s2)o1,1,3,2.5*,12*,11*,1,9.6*,x,x
CCc1ccc(NC(=O)COc2ccc(F)cc2C(=O)c2cnn(-c3ccccc3)c2)cc1,2,2,1,12*,18*,0,7.8*,7,0
CCOc1ccc(NC(=O)CN(C)C(=O)C2CC(=O)N(c3ccc4c(c3)OCCO4)C2)cc1OCC (configuration not stated),1,0,0,-1,2,x,x,x,x
CCCCN(C)C(=O)c1cc2cc3ccc(OC)cc3nc2s1,-1,3,0,7.0*,17*,1,7.1*,16*,1
COC(=O)C1CN(Cc2cn(CCC3OCCO3)nn2)CCS(=O)(=O)N1Cc1ccc(C)cc1 (configuration not stated),x,1,-1,-3,2,x,x,x,x
Cc1cccnc1Nc1nc(-c2ccc(F)cc2)cs1,6.2*,3,1.9*,10*,18*,1,8.2*,16*,1
Cn1c2ccccc2c2cc([N+](=O)[O-])ccc21,-2,1,-1,-1,3,x,x,x,x

# Screening results (PubChem)
